The values below come from ChEMBL document CHEMBL1961873, “Compounds: GSK PKIS; Assays: Nanosyn kinase panel” (2012).

For experiment [1], the target named is T1, Ephrin type-B receptor 2 (Homo sapiens) (UniProt P29323).
T1 sequence (whole entry): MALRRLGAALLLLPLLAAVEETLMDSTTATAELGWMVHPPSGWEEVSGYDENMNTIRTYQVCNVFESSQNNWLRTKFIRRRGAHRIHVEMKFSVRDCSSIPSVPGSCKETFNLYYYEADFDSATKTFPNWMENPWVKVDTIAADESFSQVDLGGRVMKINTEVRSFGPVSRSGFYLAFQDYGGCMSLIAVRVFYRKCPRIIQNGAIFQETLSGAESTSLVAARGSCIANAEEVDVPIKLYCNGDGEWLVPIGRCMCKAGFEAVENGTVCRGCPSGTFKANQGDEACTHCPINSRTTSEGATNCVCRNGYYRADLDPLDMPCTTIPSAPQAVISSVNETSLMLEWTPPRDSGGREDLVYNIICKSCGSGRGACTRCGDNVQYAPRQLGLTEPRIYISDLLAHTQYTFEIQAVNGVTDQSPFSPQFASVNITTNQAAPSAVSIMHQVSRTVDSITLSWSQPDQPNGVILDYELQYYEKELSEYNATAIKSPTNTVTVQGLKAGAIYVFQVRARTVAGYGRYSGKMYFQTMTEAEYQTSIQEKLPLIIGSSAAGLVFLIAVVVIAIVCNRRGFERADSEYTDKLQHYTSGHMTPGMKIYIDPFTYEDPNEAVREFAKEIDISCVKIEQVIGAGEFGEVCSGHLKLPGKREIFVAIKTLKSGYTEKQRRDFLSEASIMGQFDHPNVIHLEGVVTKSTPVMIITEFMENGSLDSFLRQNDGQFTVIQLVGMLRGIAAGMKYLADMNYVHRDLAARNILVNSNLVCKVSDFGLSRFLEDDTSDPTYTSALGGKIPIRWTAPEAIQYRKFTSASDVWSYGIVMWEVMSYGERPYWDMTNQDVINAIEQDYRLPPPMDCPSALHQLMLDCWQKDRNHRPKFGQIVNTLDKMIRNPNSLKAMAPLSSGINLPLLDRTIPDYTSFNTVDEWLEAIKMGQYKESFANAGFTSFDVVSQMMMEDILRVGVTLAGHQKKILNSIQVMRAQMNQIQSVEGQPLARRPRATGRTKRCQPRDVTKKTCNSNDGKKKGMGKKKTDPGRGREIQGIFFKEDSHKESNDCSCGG
The note with it: at 1 µM.

In experiment [2] the target is T2, Ephrin type-B receptor 3 (Homo sapiens) (UniProt P54753).
T2 sequence (whole entry): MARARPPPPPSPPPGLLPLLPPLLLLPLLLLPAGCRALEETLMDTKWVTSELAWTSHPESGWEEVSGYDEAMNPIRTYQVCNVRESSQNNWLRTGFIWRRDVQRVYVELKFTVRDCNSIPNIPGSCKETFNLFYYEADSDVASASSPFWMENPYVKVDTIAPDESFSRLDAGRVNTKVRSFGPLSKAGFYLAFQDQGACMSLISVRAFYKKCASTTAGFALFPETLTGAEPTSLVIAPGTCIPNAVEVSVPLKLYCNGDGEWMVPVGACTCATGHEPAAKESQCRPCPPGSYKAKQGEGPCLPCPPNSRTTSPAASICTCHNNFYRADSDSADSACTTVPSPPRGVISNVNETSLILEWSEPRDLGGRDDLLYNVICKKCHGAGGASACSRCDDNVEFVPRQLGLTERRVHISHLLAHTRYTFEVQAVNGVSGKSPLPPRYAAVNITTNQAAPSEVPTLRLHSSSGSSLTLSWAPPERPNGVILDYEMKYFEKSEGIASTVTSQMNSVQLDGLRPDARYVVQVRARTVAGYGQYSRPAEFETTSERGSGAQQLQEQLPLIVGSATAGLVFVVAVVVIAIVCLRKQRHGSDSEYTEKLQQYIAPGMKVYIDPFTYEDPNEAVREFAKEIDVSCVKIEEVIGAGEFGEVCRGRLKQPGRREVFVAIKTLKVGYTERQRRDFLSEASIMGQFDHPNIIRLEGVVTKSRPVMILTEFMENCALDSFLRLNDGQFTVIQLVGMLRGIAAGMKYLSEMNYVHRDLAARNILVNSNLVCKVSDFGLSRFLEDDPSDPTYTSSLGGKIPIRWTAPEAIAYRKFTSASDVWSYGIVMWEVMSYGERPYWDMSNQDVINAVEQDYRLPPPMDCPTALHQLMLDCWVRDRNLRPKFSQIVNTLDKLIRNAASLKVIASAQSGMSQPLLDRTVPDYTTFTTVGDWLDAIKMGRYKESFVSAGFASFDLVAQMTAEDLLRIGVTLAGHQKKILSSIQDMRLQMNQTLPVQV
The settings on record: at 0.1 µM.

The target of experiment [3] is T2, Ephrin type-B receptor 3 (Homo sapiens). The note with it: at 1 µM.
Experiment [4] has as its target T3, Ephrin type-B receptor 4 (Homo sapiens) (UniProt P54760).
T3 sequence (whole entry): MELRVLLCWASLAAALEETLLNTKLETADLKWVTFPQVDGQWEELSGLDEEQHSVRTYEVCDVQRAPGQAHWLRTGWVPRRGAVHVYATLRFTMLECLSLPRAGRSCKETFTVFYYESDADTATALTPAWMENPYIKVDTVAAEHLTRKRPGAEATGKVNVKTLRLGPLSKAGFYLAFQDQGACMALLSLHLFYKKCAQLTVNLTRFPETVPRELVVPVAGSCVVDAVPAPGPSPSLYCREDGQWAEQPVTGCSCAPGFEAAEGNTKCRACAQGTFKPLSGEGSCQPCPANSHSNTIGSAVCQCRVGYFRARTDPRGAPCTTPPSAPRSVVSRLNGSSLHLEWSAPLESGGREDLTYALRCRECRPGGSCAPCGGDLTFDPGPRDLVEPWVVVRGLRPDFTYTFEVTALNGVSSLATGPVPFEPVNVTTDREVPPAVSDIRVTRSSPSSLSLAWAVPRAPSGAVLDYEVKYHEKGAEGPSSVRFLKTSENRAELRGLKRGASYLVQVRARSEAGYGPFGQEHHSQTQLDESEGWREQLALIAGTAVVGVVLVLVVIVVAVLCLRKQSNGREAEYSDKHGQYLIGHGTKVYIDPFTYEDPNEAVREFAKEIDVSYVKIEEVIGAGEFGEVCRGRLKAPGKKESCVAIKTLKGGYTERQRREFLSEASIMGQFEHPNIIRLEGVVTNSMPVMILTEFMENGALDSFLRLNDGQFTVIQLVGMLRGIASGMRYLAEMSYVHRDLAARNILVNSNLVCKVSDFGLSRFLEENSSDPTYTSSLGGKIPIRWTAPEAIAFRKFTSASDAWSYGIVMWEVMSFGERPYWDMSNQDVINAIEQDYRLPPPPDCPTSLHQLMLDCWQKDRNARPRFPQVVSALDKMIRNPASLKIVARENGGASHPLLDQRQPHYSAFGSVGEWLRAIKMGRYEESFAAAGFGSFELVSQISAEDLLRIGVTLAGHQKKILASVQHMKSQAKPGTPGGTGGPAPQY
The settings on record: at 0.1 µM.

For experiment [5], the target named is T3, Ephrin type-B receptor 4 (Homo sapiens). The settings on record: at 1 µM.
Experiment [6] has as its target Receptor tyrosine-protein kinase erbB-2 (Homo sapiens) (UniProt P04626). The settings on record: at 0.1 µM.
The target is the same in experiment [7]. The note with it: at 1 µM.
Experiment [8] has as its target Receptor tyrosine-protein kinase erbB-4 (Homo sapiens) (UniProt Q15303). The note with it: at 0.1 µM.
Experiment [9] shares this target. The settings on record: at 1 µM.
Experiment [10] addresses Tyrosine-protein kinase Fer (Homo sapiens) (UniProt P16591). The note with it: at 0.1 µM.
The target is the same in experiment [11]. The note with it: at 1 µM.
For experiment [12], the target named is Tyrosine-protein kinase Fes/Fps (Homo sapiens) (UniProt P07332). The note with it: at 0.1 µM.
Tyrosine-protein kinase Fes/Fps (Homo sapiens), sequence (P07332 whole entry): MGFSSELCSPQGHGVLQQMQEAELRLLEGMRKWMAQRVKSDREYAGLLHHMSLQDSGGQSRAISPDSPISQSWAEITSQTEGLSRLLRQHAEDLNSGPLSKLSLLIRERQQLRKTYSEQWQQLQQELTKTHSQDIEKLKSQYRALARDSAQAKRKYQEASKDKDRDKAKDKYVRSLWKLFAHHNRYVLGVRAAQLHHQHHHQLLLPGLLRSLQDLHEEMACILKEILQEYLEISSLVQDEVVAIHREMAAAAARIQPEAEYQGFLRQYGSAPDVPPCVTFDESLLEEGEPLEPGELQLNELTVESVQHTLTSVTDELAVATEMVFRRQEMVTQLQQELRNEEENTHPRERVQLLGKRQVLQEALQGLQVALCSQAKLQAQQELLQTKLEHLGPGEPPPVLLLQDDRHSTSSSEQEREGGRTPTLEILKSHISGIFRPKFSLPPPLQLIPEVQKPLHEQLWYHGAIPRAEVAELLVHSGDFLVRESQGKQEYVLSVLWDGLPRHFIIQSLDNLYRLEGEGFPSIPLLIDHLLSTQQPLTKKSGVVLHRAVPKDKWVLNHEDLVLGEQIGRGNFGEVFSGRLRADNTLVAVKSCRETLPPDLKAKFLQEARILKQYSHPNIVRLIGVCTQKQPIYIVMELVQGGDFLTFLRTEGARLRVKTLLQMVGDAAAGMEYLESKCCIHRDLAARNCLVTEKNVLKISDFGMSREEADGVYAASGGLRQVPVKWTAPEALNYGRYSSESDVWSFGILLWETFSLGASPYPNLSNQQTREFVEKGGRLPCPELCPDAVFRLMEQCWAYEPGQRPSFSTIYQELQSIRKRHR
For experiment [13] the target is unchanged. The note with it: at 1 µM.
In experiment [14] the target is Fibroblast growth factor receptor 1 (Homo sapiens) (UniProt P11362). The settings on record: at 0.1 µM.
Fibroblast growth factor receptor 1 (Homo sapiens), sequence (P11362 22-822 limits assumed): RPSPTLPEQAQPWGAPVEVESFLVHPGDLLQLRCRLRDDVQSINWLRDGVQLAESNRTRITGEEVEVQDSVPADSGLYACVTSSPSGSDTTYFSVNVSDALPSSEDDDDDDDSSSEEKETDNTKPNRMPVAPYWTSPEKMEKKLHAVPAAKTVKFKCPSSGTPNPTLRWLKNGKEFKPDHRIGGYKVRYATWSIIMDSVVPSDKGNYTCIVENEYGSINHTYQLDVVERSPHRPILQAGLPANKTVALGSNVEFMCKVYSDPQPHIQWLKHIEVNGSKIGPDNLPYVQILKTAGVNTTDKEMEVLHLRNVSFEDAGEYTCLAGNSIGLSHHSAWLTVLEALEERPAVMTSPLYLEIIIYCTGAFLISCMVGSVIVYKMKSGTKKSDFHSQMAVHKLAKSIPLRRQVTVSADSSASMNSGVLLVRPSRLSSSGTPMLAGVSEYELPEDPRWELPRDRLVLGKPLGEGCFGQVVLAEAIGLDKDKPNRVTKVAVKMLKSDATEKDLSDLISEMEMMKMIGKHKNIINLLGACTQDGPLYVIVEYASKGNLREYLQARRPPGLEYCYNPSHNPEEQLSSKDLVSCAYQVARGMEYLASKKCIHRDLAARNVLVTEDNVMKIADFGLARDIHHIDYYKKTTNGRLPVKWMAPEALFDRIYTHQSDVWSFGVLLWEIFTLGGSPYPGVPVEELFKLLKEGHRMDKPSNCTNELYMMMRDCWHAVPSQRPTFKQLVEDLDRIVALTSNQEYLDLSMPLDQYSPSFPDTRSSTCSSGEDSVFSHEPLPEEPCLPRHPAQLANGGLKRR
For experiment [15] the target is unchanged. The note with it: at 1 µM.
Experiment [16] deals with Fibroblast growth factor receptor 2 (Homo sapiens) (UniProt P21802). The note with it: at 0.1 µM.
Fibroblast growth factor receptor 2 (Homo sapiens), sequence (P21802 22-821 limits assumed): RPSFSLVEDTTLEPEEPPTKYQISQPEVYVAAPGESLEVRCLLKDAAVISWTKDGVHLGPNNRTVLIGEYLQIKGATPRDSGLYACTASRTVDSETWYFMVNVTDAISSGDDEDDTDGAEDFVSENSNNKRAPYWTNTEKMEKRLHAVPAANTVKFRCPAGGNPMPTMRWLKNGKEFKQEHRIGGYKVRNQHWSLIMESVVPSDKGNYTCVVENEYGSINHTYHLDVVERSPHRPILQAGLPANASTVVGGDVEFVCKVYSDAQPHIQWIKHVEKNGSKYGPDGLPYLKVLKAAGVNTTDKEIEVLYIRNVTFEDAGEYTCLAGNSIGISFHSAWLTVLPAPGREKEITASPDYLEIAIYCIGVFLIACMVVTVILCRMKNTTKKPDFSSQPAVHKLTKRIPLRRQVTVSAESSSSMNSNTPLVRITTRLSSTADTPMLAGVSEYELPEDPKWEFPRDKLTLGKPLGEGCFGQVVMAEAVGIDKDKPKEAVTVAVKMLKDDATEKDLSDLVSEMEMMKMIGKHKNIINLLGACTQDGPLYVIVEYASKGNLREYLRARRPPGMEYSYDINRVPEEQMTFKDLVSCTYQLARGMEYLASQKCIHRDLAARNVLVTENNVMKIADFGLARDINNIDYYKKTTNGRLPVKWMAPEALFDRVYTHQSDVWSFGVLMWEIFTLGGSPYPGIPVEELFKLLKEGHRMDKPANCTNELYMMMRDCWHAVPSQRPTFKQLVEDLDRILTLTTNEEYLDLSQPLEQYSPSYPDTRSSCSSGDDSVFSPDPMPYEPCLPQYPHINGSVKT
For experiment [17] the target is unchanged. The note with it: at 1 µM.
Experiment [18] addresses Fibroblast growth factor receptor 3 (Homo sapiens) (UniProt P22607). The settings on record: at 0.1 µM.
Experiment [19] has the same target. The settings on record: at 1 µM.
In experiment [20] the target is Fibroblast growth factor receptor 4 (Homo sapiens) (UniProt P22455). The settings on record: at 0.1 µM.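 Further: values are mean percent inhibition of FGFR4.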
Fibroblast growth factor receptor 4 (Homo sapiens), sequence (P22455 22-802 limits assumed): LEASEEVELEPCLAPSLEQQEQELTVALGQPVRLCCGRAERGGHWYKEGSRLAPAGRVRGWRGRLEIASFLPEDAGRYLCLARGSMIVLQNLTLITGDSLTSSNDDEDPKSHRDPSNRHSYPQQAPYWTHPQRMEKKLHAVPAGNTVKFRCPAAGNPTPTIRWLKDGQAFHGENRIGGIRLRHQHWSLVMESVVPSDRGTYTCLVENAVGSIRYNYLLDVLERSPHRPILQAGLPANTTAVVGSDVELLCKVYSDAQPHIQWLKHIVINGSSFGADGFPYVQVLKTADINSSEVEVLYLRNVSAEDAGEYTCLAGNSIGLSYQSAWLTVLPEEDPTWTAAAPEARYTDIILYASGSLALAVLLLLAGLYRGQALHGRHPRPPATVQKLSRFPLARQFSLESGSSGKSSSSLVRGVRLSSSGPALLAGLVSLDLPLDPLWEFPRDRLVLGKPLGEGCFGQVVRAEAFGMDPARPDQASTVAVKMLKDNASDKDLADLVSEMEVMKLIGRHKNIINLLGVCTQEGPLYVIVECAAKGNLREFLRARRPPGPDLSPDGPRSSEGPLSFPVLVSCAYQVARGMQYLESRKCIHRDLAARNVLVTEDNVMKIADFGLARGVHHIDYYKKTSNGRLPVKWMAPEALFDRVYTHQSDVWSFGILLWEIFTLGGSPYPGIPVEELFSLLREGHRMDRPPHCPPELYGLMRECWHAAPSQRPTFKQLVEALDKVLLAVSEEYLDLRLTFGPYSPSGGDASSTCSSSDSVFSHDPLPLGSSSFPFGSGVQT

Where “and” joins values, the source holds several entries; their conditions need not be identical. Identical values can stand only once.

Fibroblast growth factor receptor 3 (Homo sapiens), sequence (P22607 23-806 limits assumed): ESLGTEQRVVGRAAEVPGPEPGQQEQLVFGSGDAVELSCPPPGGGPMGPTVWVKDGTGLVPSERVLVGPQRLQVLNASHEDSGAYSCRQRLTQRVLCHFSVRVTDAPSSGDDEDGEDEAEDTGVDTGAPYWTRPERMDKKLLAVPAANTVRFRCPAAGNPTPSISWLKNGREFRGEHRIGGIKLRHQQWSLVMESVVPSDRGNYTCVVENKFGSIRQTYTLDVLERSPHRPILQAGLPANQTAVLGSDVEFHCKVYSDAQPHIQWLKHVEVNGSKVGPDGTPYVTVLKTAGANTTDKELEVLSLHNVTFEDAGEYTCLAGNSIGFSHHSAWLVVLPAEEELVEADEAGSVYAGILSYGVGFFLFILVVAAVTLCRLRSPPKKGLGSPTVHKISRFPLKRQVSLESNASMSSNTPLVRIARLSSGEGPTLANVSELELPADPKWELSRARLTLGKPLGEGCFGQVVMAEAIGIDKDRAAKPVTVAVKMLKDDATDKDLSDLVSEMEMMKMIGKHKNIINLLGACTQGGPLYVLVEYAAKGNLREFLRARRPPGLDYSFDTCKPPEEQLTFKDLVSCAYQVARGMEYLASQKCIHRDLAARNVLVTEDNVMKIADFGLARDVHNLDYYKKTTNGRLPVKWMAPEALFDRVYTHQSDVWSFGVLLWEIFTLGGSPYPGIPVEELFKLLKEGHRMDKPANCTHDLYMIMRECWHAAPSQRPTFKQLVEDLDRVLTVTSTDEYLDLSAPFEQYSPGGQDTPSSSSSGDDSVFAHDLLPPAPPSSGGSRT
Tyrosine-protein kinase Fer (Homo sapiens), sequence (P16591 whole entry, looked up): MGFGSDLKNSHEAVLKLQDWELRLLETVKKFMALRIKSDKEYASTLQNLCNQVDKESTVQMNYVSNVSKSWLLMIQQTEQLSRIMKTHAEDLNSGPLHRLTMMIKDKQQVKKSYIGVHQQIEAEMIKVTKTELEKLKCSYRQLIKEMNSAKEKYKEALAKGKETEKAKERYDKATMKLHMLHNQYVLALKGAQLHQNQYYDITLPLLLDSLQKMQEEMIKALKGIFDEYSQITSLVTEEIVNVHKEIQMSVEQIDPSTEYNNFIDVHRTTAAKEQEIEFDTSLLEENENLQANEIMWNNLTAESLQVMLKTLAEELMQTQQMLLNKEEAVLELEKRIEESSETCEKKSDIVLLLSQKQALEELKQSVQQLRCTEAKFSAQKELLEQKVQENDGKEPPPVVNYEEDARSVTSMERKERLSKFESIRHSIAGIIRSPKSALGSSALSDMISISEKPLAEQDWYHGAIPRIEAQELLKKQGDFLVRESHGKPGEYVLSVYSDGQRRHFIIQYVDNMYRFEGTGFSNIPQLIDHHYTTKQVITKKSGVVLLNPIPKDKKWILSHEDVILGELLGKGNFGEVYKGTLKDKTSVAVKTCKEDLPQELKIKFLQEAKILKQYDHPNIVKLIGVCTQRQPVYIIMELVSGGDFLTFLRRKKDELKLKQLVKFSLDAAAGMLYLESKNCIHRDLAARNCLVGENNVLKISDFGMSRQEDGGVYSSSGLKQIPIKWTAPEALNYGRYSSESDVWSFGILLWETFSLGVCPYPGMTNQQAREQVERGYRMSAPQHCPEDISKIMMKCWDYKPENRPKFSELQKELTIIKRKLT

A word on the inhibition: it is the change of the read-out against control, counted positive when it falls. With `CC1=C(C(=O)Nc2ccc3[nH]ncc3c2)C(c2ccc(F)cc2)N=C(c2ccc(C(F)(F)F)nc2)N1` (stereo not given), the inhibition was found to be 8.11% in experiment [1]; 3.81% in experiment [2]; 2.31% in [3]; 1.15% in [4]; 2.78% in [5]; 1.68% in experiment [6]. The inhibition was 3.01% in experiment [7]; 7.98% in [8]; 11.7% in [9]; 0.93% in experiment [10]; 2.23% in [11]; 1.4% in [12]. Moreover, the inhibition in [13] came to 2.21%; in experiment [14] it was 6.73%; in [15] it was 7.75%; in experiment [16] it was 4.37%; in experiment [17] it was 9.66%; in experiment [18] it was 4.88%. The inhibition in [19] was 7.89%; in [20], 0.81%.
As for `COc1c(C(N)=O)cc(-c2ccc(Cl)cc2)cc1-c1ccc(S(N)(=O)=O)cc1`, the inhibition was 8.13% in experiment [1]; 1.93% in experiment [2]; 4.65% in experiment [3]; 5.71% in experiment [4]; 3.61% in experiment [5]; 1.74% in experiment [6]. Besides, the inhibition in experiment [7] turned out to be 4.75%; in [8] it was 7.58%; in [9], 12.9%; in [10], 0.34%; in [11], 5.66%; in experiment [12], 3.78%. The inhibition in [13] was 5.26%; in experiment [14], 7.12%; in experiment [15], 7.58%; in [16] it was 5.92%; in [17] it was 5.85%; in experiment [18], 5.11%. Besides, the inhibition in [19] came out at 6.87%; in experiment [20] it was 4.18%.
`CN1CCN(Cc2ccc(-c3cc4ncnc(Nc5ccc(OCc6cccc(F)c6)c(Cl)c5)c4s3)o2)CC1`: the inhibition in experiment [1] was 8.33% and 7.32%; in experiment [2] it was 3.73% and 7.71%; in experiment [3] it was 4.63% and 4.53%; in experiment [4], 0.3% and 3.67%; in experiment [5], 6.48% and 3.12%; in [6], 5.26% and 7.95%. Moreover, the inhibition in [7] was 62.3% and 65%; in [8] it was 81.7% and 91.1%; in experiment [9], 93% and 97.8%; in experiment [10], 1.93% and 6.27%; in [11], 7.48% and 15.1%; in experiment [12], 2.89% and 4.05%. Besides, the inhibition in [13] is 6.42% and 6.83%; in [14] it was 2.24% and 7.51%; in [15], 2.3% and 1.47%; in [16], 3.18% and 3.5%; in experiment [17], 4.91% and 4.73%; in experiment [18], 3.81% and 6.54%. For the same compound, the inhibition in [19] was 2.58% and 3.34%; in [20], 0.04% and -5.98%.
